# High-throughput results as filed in PubChem BioAssay.
# The list is not random: actives were taken first. Their share in the collection is about 3.3%.
# HCV inhibitor: qHTS Assay for Inhibitors of Hepatitis C Virus (HCV); AID 651820, 2012; Potency, µM (titrated, usually from 41.8 µM), for the others: at the top dose activity change, negative = inhibition, actives largely listed as inhibitors; hit rate 3.4% among 340,000; Huh7.5.1 HCVcc-Cre infection, luciferase reporter, 44 h; active = well fitted inhibition curve with a large enough effect; inconclusive = small, poorly fitted or top-dose-only effect, or another doubt; inactive = no such curve, though single readings can be large or run the other way
#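 Cells seeded at 1,000/well and cultured 4 h, then compounds added followed by HCVcc-Cre virus (~0.5 moi). After 44 h further culture, luciferase substrate was added, plates held 15 min at room temperature, and luminescence read for 15 sec.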
# VACV Venus inh: qHTS for Stage-Specific Inhibitors of Vaccinia Orthopoxvirus: Venus Reporter Primary qHTS; Potency, µM (highest dose often 36.5 µM), without a hit: top-dose activity change, negative = inhibition, most hits filed as inhibitors; AID 720580, 2013; Vaccinia virus Venus reporter expression, fluorescence; hit rate 0.46% among 330,000; calls by dose curve; tested in A549 cells; also: nearly all actives have a fitted effect of over 30% in size
# VACV mCherry inh: qHTS for Stage-Specific Inhibitors of Vaccinia Orthopoxvirus: mCherry Reporter Primary qHTS. Vaccinia virus mCherry reporter infection, fluorescence. Potency, µM (top dose mostly 36.5 µM), inactives show top-dose activity change, negative = inhibition, actives largely listed as inhibitors. hit rate 0.63% among 310,000. AID 720579, 2013; calls by dose curve; tested in A549 cells; also: nearly all actives have a fitted effect of over 35% in size
# Active calls of the source: *; i = inactive; ? = inconclusive; nt = not tested or not shown; ! = not active in a repeat; [ ] = another dose, or the depositor's remark. % is scaled to controls: 0 for no effect and ±100 for the full control effect; potency is read from the fitted curve at half-maximal effect.
SMILES,HCV inhibitor,VACV Venus inh,VACV mCherry inh
CC(C)Oc1ccc(C(=O)Nc2ccc(N3CCN(C(=O)c4ccco4)CC3)cc2)cc1,-11%,6%,-12%
COc1ccc(CN(C)CC(=O)Nc2cc3oc4ccccc4c3cc2OC)c(OC)c1,?,-28%,-13%
O=C(/C=C/c1ccccc1)CCN1CCCCC1,-17%,?,?
O=C(CSc1nc(Nc2ccccc2)nc(N2CCOCC2)n1)Nc1cccc([N+](=O)[O-])c1,?,-28%,?
O=Cc1s/c(=N\S(=O)(=O)c2ccccc2)n(CCCCl)c1Cl,4.5µM*,?,?
O=C(c1cc(-c2ccc(Br)cc2)nc2ccccc12)N1CCN(c2ccccc2O)CC1,?,?,14µM*
C=C(C)c1cccc(C(C)(C)NC(=O)NCc2ccc(OC)cc2)c1,9%,-1%,0%
Cc1ccc(NC(=O)c2ccc(C)cc2)cc1,-2%,-9%,-14%
COc1ccc(Cl)cc1NC(=O)NC1CCCCC1,?,-5%,-12%
O=C(NCc1cccc(Cl)c1)c1cccc2c(-c3cccnc3)coc12,nt,-10%,-4%
Cc1onc(C(=O)N2CCN(c3ccccc3)CC2)c1[N+](=O)[O-],3%,nt,nt
C/C(CC1CC(C)(C)OC1=O)=N\NC(N)=S (stereo not drawn),-24%,-14%[7.34 µM],-1%[7.34 µM]
COc1ccc(-c2nc(CN3CCC(C(=O)NCc4ccc(F)cc4)CC3)c(C)o2)cc1OC,nt,-17%,-16%
O=C(Nc1ccc(C(F)(F)F)cc1)N1CCN(c2ccnc3cc(Cl)ccc23)CC1,8.9µM*,-29%,-6%
COc1ccc(NC2CCCN(C(=O)CCC(=O)c3ccc(F)cc3)C2)cc1 (stereo not drawn),nt,-20%,0%
CCN1CCN(c2cc(C)c3cc(NC(=S)N4CCCC(C)C4)ccc3n2)CC1 (stereo not drawn),?,-11%,?
COc1cccc(N2CCN(C(=O)c3cc(-c4ccccc4)nc4c3cnn4C(C)C)CC2)c1,11µM*,nt,nt
COc1ccc(/C=N/NC(=O)CCSc2nc3ccccc3s2)cc1OC,10µM*,nt,nt
Cc1c(C(=O)NC2CCCCCC2)sc2ncnc(NCC3CCCO3)c12 (stereo not drawn),nt,-9%,-10%
CC(Oc1ccc(Br)cc1)C(=O)Nc1ccc(S(=O)(=O)N(C)C2CCN(C)CC2)cc1 (stereo not drawn),6.3µM*,?,-7%
NC(=O)C1CCN(C2=C(Cl)C(=O)c3ccccc3C2=O)CC1,2.5µM*,nt,nt
COC(=O)Cc1ccc(NC(=S)N2CCN(c3ccccn3)CC2)cc1,-11%,nt,nt
COc1ccc(/C=N/NC(=O)c2cccnc2)cc1CSc1nc2ccccc2s1,-10%,-27%,?
COc1ccc(NC(=O)COc2ccccc2C(=O)Nc2ccccc2)cc1,nt,-10%,-14%
COc1cc2c(cc1NC(=O)CSc1ccc(C)cc1)oc1ccccc12,10µM*,nt,nt
SMILES,HCV inhibitor,VACV Venus inh,VACV mCherry inh
N=c1n(CCO)c2ccccc2n1Cc1ccccc1Cl,22µM*,-24%,-12%
O=C(C[n+]1cccc(I)c1)c1ccc(F)cc1,nt,-13%,-7%
CCOc1cc(S(=O)(=O)N(CC)CC)ccc1F,4%,nt,nt
Cc1ccc(CCNc2nc3ccccc3c3nc(-c4ccccc4)nn23)cc1,nt,0%,-12%
CSCCC(NC(=O)c1ccccc1Cl)C(=O)N1CC(C)OC(C)C1 (stereo not drawn),10%,nt,nt
Cc1ccc(O)c(NC(=O)CSc2n[nH]c(-c3ccccc3)n2)c1,11µM*,nt,nt
Cc1ccccc1OCC(O)CO (stereo not drawn),nt,-13%,-22%
O=C(COC(=O)c1ccc[n+]([O-])c1)Nc1cc([N+](=O)[O-])ccc1Cl,-7%,-9%,i
CCN1CCN(C(=S)Nc2ccc3nc(N4CCN(CC)CC4)cc(C)c3c2)CC1,13µM*,-24%,-27%
COc1ccc(-c2csc(-c3ccc(O)cc3)n2)cc1,?,?,3.5µM*
Cc1c(NC(=S)N/N=C\c2ccccc2O)c(=O)n(-c2ccccc2)n1C,?,?,13µM*
Cc1cccc(N2CCN(C3(c4ccccc4)C(=O)c4ccccc4C3=O)CC2)c1C,nt,5%,1%
COc1cccc(OCC(=O)NN=C2c3ccccc3-c3ccccc32)c1,?,-19%,-2%
Cc1ccc(OCCNc2cc(N3CCN(CCO)CC3)ccc2[N+](=O)[O-])cc1C,10µM*,?,?
